Reference: PubChem BioAssay (NCATS)
Results filed as inconclusive are left out. Calls of active or inactive are those of the source. The call rests on the fitted dose curve; in most records, active means well fitted inhibition curve with a large enough effect; inconclusive means small, poorly fitted or top-dose-only effect; inactive means no such curve, though single readings can be large or run the other way.

Biological target: N-terminal Xaa-Pro-Lys N-methyltransferase 1 (Homo sapiens) (UniProt Q9BV86)
Sequence (Q9BV86 whole entry, looked up): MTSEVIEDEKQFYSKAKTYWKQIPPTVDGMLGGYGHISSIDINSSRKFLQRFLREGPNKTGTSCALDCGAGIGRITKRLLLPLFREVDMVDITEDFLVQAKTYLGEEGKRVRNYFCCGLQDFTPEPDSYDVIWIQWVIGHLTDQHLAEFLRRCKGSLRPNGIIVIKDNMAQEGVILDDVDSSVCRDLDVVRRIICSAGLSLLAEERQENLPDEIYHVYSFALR
Experiment: Confirmatory qHTS for Inhibitors of N-terminal methyltransferase 1 (NTMT1): MTaseGlo Assay (AID 1645874); further: nearly all actives have a fitted effect of over 65% in size;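 on activity change, negative = inhibition: luminescence from SAH made as NTMT1 methylates SPKRIA peptide using SAM; 0% = DMSO control and -100% = no-enzyme control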
Settings: NTMT1 enzyme, MTase-Glo SAH luminescence; series mostly up to 100 µM; activity change, negative = inhibition: at the top concentration
In short: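 Compounds are incubated with 125 nM NTMT1 and 100 uM SAM for 15 min before the SPKRIA peptide (1 uM) starts a 30 min room-temperature methylation. SAH is measured by coupled luciferase luminescence and curves fitted to a Hill equation.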
Potency means the concentration at half of the fitted maximal effect.

Potency, active:
COc1cc2c(NC3CCN(C(C)C)CC3)nc(N3CCCN(CC4CCCCC4)CC3)nc2cc1OCCCN1CCCCC1 43.5 µM
Cc1ccc(C)n1-c1cccc(C(=O)O)c1 6.02 µM
COc1cc(-c2nc3ccc(Cl)cn3c2Nc2ccc3c(c2)OCO3)ccc1O 5.15 µM
c1csc(-c2nc3ccccn3c2Nc2ccc3c(c2)OCCO3)c1 6.49 µM
O=C(Nc1noc2ccccc12)c1ccc(F)cc1 39.8 µM
CCOc1ccc(/C=C/c2nc3ccccc3n2S(=O)(=O)c2cccc(Cl)c2)cc1 12 µM
Cc1cccc2nc(-c3ccc(Cl)s3)c(Nc3ccc4c(c3)OCCO4)n12 3.25 µM
Cc1ccc(/C=C/c2nc3ccccc3[nH]2)cc1 6.49 µM
Cc1ccc(-n2ncc3c(NCCCN(C)C)ncnc32)cc1Cl 39.8 µM
O=S(=O)(c1cccc(Cl)c1)n1c(/C=C/c2ccccc2Cl)nc2ccccc21 6.76 µM
CSc1ccc(/C=C/c2nc3ccccc3n2S(=O)(=O)c2cccc(Cl)c2)cc1 8.51 µM
Fc1cc(Nc2nc(-c3ccncc3)nc3ccccc23)ccc1N1CCNCC1 21.8 µM
COc1cc2c(NC3CCN(C(C)C)CC3)nc(N3CCCCC3)nc2cc1OCCCN1CCCCC1 38.8 µM
COc1cc2nc(N3CCOCC3)nc(NC(C)C)c2cc1OC 34.5 µM
COc1cc2c(NC3CCN(C(C)C)CC3)nc(N3CCCN(c4ccccc4)CC3)nc2cc1OCCCN1CCCC1 55.5 µM
COc1cc2c(NC3CCN(C(C)C)CC3)nc(N3CCCCCC3)nc2cc1OCCCN1CCCC1 30.8 µM
COc1cc2c(NC3CCN(CC4CCCCC4)CC3)nc(N3CCCN(C)CC3)nc2cc1OCCCN1CCCCC1 34.5 µM
Clc1cccc(-c2nc3ccccn3c2Nc2ccc3c(c2)OCCO3)c1 4.09 µM

Activity change, negative = inhibition, inactive:
CCOc1ccccc1N1CC(c2nc3ccccc3n2CCCCOc2cc(C)ccc2C)CC1=O (centres undefined) 9.65%
O=C(Nc1noc2ccccc12)c1c(F)cccc1F -15.3%
CNc1sc(-c2cccc3ccccc23)nc1C#N -9.3%
CCCOc1ccccc1C(=O)Nc1nc2c(s1)CCCC2 -17.2%
O=c1c2cc3c(cc2nc2sc(Nc4ccccc4)nn12)OCO3 -13.1%
Cc1c(Cl)ccc2sc(N3CCN(C(=O)C4CC4)CC3)nc12 -3.67%
